Inconclusive results are not listed. Where a call stands in place of a potency, no number is given. Activity calls are given as the source filed them. The call rests on the fitted dose curve; in most records, active means well fitted cell-killing curve with a large enough effect; inconclusive means small, poorly fitted or top-dose-only effect, or effect the other way; inactive means flat fitted curve, though single readings scatter.
assay: qHTS assay for cell viability of the p53RE-bla HCT-116 cell line (AID 743292); conditions: p53RE-bla HCT-116 viability, ATP luminescence, 16 h; series mostly up to 95 µM; further: nearly all actives have a fitted effect of over 55% in size
Excerpt: U.S. Tox21 Program National Center for Advancing Translational Sciences [NCATS] NIH Chemical Genomics Center [NCGC] U.S. Environmental Protection Agency [EPA] National Institutes of Environmental Health Sciences [NIEHS] National Toxicology Program [NTP] U.S. Food and Drug Administration [FDA] Tox21 Assay Overview: The CellTiter-Glo Luminescent Cell Viability Assay (Promega, Madison, WI) is a homogeneous method to determine the number of viable cells in culture based on quantitation of the ATP present, which signals the presence of metabolically active cells. This cell viability assay was used to screen environmental chemicals in the CellSensor p53RE-bla HCT-116 cell line (Invitrogen).
Tox21 Assay Protocol Summary: Cell viability after compound treatment was measured using a luciferase-coupled ATP quantitation assay (CellTiter-Glo viability assay, Promega, Madison, WI) in CellSensor p53RE-bla HCT-116 cell line (Invitrogen). Total intracellular ATP content corresponds to the number of metabolically competent cells after compound treatment. The cells were dispensed at 4,000 cells/5 uL/well in 1,536-well white/solid bottom assay plates using a Flying Reagent Dispenser (Aurora Discovery, San Diego, CA). The cells were incubated for 5 h at 37 C, followed by the addition of 23 nL of compounds dissolved in DMSO, positive controls or DMSO only using a pintool work station (Kalypsys, San Diego, CA). The assay plates were incubated for 16 h at 37 C, followed by the addition of 5 uL/well of CellTiter-Glo reagent. After 30 min incubation at room temperature, the luminescence intensity of the plates was measured using a ViewLux plate reader (PerkinElmer, Shelton, CT).
Potency means the concentration at half of the fitted maximal effect.

SMILES | Potency
CCC(C)(C)c1cc(-n2nc3ccccc3n2)c(O)c(C(C)(C)CC)c1 | inactive
N#Cc1c[nH]cc1-c1cccc2c1OC(F)(F)O2 | inactive
Clc1ccccc1-c1nnc(-c2ccccc2Cl)nn1 | inactive
CCCCC(CC)COC(=O)Cl (stereo not given) | inactive
ClC1=C(Cl)C2(Cl)C3C4OC4C(Cl)C3C1(Cl)C2(Cl)Cl (stereo not given) | inactive
CCCSP(=O)(OCC)Oc1ccc(Br)cc1Cl (stereo not given) | inactive
CCOP(=S)(OCC)OC(Cl)C(Cl)(Cl)Cl (stereo not given) | inactive
CCNC(=O)NC(=O)/C(C#N)=N/OC | inactive
CC(C)COP(=O)(OCC(C)C)OCC(C)C | inactive
CCCSC(=O)N(CCC)CCC | inactive
COc1ccc(-c2ccccc2)cc1NNC(=O)OC(C)C | inactive
CC1=C(C(=O)Nc2ccccc2)S(=O)(=O)CCO1 | inactive
C=CCC1=C(C)[C@@H](OC(=O)[C@@H]2[C@@H](C=C(C)C)C2(C)C)CC1=O | inactive
CNc1cnn(-c2cccc(C(F)(F)F)c2)c(=O)c1Cl | inactive
CC(C)=CC1[C@H](C(=O)OCc2cccc(Oc3ccccc3)c2)C1(C)C (stereo not given in full) | inactive
CCCCCCCCCCCCN(C)C | inactive
CC(C)Oc1cc(-n2nc(C(C)(C)C)oc2=O)c(Cl)cc1Cl | inactive
CCNc1nc(NC(C)C)nc(SC)n1 | inactive
COC[C@H](C)N(C(=O)CCl)c1c(C)csc1C | inactive
CN1COCN(Cc2cnc(Cl)s2)/C1=N\[N+](=O)[O-] | inactive

SMILES | Potency
CN/C(=N/[N+](=O)[O-])NCC1CCOC1 (stereo not given) | inactive
CC1(C)[C@H](C=C(Cl)Cl)[C@H]1C(=O)O[C@H](C#N)c1ccc(F)c(Oc2ccccc2)c1 | inactive
CCOP(=O)(SC(C)CC)SC(C)CC (stereo not given) | inactive
N#CSCSC#N | 50.1 µM (active)
C/C(=N\NC(=O)Nc1cc(F)cc(F)c1)c1ncccc1C(=O)O | inactive
CCN(CC)C(=O)SCc1ccc(Cl)cc1 | inactive
CC(C)CCCCCCOC(=O)c1ccccc1C(=O)OCCCCCCC(C)C | inactive
Cc1nc(N(C)C)nc(OC(=O)N(C)C)c1C | inactive
CC(C)C1(C)N=C(c2nc3ccccc3cc2C(=O)O)NC1=O (stereo not given) | inactive
COc1cccc(C(=O)NN(C(=O)c2cc(C)cc(C)c2)C(C)(C)C)c1C | inactive
C1CC[CH]([Sn]([CH]2CCCCC2)[CH]2CCCCC2)CC1 | 39.8 µM (active)
CON(C)C(=O)Nc1ccc(Cl)c(Cl)c1 | inactive
COc1nc(C)nc(NC(=O)NS(=O)(=O)c2ccccc2CCC(F)(F)F)n1 | inactive
COc1cc(OC)nc(NC(=O)NS(=O)(=O)c2ncccc2OCC(F)(F)F)n1 | inactive
Nc1cccc(Cl)c1Cl | inactive
CCCOc1nn(C(=O)NS(=O)(=O)c2ccccc2C(=O)OC)c(=O)n1C | inactive
CC(C)(c1ccccc1)c1cc(-n2nc3ccccc3n2)c(O)c(C(C)(C)c2ccccc2)c1 | inactive
CCOP(=S)(Oc1cnc(C(C)(C)C)nc1)OC(C)C (stereo not given) | inactive
CCc1cc(C)cc(CC)c1-c1c(OC(=O)C(C)(C)C)n2n(c1=O)CCOCC2 | inactive
CN(C)P(=O)(N(C)C)N(C)C | inactive

Reference: PubChem BioAssay (NCATS)
